Active and inactive are the calls of the source. The calls were made as follows: active = hit-call score of the fitted dose curve at least 0.9, where 1 is the maximum; inactive = score below 0.9.
Experiments:
[1] = ATG_GLI_CIS: Attagene CIS-FACTORIAL HepG2 Assay for human Zinc Finger Protein GLI1 (AID 2282945); details: HepG2, Attagene cis-factorial reporter mRNA, GLI element; actives raise or lower the signal
Procedure, shortened: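 Bidirectional curve fits relative to DMSO, using reporter mRNA levels from RT-PCR plus capillary electrophoresis. Cells were HepG2 transiently carrying cis-regulated reporter constructs, harvested 24 h after dosing.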

[2] = target: Bile acid receptor (Homo sapiens) (UniProt Q96RI1); test: ATG_IR1_CIS: Attagene CIS-FACTORIAL HepG2 Assay for human Nuclear Receptor Subfamily 1 Group H Member 4 (NR1H4), IR1 submotif (AID 2282946); details: IR1 reporter transcription, actives raise or lower the signal
Procedure, shortened: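 HepG2 cells transiently transfected with multiplexed cis-element reporter units read endogenous transcription factor activity. After 24 h compound exposure, reporter mRNA was quantified by RT-PCR, fluorescent labelling, HpaI digestion and capillary electrophoresis; bidirectional fitting versus DMSO baseline.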

[3] = ATG_GRE_CIS: Attagene CIS-FACTORIAL HepG2 Assay for human Glucocorticoid Response Elements (GRE) (AID 2282947); details: HepG2 GRE cis-reporter, Attagene multiplex mRNA; actives raise or lower the signal
Procedure, shortened: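 Reporter transcripts read by RT-PCR with capillary electrophoresis fluorescence after a 24 h chemical exposure of HepG2 cells transiently transfected with multiple cis-element reporter units. Gain or loss fitted against DMSO.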

[4] = ATG_M_32_CIS: Attagene CIS-FACTORIAL HepG2 Assay for M32 Transcription Factor (Internal Marker) (AID 2282949); details: HepG2 Attagene cis-factorial M32 reporter, mRNA; actives raise or lower the signal;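 also: background control marker of the multiplexed CIS panel rather than a real target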
Procedure, shortened: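 HepG2 human liver cells transiently transfected with cis-promoter-driven multiple reporter transcription units, dosed 24 h. Reporter mRNA quantified by RT-PCR, FAM-labelled primer extension, HpaI digest and capillary electrophoresis; bidirectional fit versus DMSO baseline.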

[5] = ATG_M_06_CIS: Attagene CIS-FACTORIAL HepG2 Assay for M06 Transcription Factor (Internal Marker) (AID 2282950); details: HepG2 Attagene CIS-FACTORIAL M06 internal marker reporter; actives raise or lower the signal
Procedure, shortened: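 Serves as a background control readout. Transfected HepG2 exposed to compounds for 24 h, then reporter transcripts quantified by fluorescent RT-PCR and capillary electrophoresis. Both directions fitted against DMSO baseline.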

[6] = target: Hypoxia-inducible factor 1-alpha (Homo sapiens) (UniProt Q16665); test: ATG_HIF1a_CIS: Attagene CIS-FACTORIAL HepG2 Assay for human Hypoxia Inducible Factor 1 (HIF1A) (AID 2282951); details: HepG2 Attagene cis-factorial HIF1a reporter transcription; actives raise or lower the signal
Procedure, shortened: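 Transient MRTU transfection of human HepG2 liver cells, 24 h compound treatment, then total RNA isolation, oligo(dT) reverse transcription, PCR amplification, fluorescent labelling and capillary electrophoresis of reporter fragments. Gain or loss relative to DMSO.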

[7] = target: Hepatocyte nuclear factor 6 (Homo sapiens) (UniProt Q9UBC0); test: ATG_HNF6_CIS: Attagene CIS-FACTORIAL HepG2 Assay for human Hepatocyte Nuclear Factor 6 (HNF6) (AID 2282952); details: HepG2 Attagene cis-factorial HNF6 reporter transcription; actives raise or lower the signal
Procedure, shortened: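 Readout: fluorescent reporter-transcript fragments resolved by capillary electrophoresis after RT-PCR, reflecting endogenous factor activity in transfected HepG2. Exposure 24 h. Gain or loss of signal fitted bidirectionally against DMSO.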

[8] = target: Heat shock factor protein 1 (Homo sapiens) (UniProt Q00613); test: ATG_HSE_CIS: Attagene CIS-FACTORIAL HepG2 Assay for human Heat Shock Transcription Factor 1 (HSE) (AID 2282953); details: HepG2 HSE cis-reporter, Attagene RNA transcription; actives raise or lower the signal
Procedure, shortened: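 Endogenous transcription factor activity in transiently transfected HepG2, read as reporter mRNA by RT-PCR with fluorescent capillary electrophoresis after 24 h. Gain or loss of signal fitted versus DMSO baseline.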

[9] = ATG_MRE_CIS: Attagene CIS-FACTORIAL HepG2 Assay for human Metal Responsive Element (MRE) (AID 2282954); details: HepG2 MRE cis-reporter transcription, Attagene multiplex; actives raise or lower the signal
Procedure, shortened: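 Endogenous MRE-dependent transcription read as reporter mRNA in transiently transfected human HepG2 cells at 24 h. RNA reverse-transcribed, PCR-amplified, labelled and resolved by capillary electrophoresis; gain or loss relative to DMSO.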

[10] = ATG_PBREM_CIS: Attagene CIS-FACTORIAL HepG2 Assay for human Phenobarbital-responsive Enhancer Module (PBREM) (AID 2282955); details: HepG2 PBREM cis-reporter, Attagene multiplexed transcription; actives raise or lower the signal
Procedure, shortened: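 Endogenous transcription factors in human liver HepG2 cells drive a PBREM cis-element reporter, whose transcript level after 24 h treatment is quantified by RT-PCR with capillary electrophoresis; activity fitted in both directions against DMSO.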

[11] = ATG_PXRE_CIS: Attagene CIS-FACTORIAL HepG2 Assay for human Pregnane X Receptor Element (PXRE) (AID 2282957); details: HepG2 Attagene CIS-FACTORIAL PXRE reporter, mRNA; actives raise or lower the signal
Procedure, shortened: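 Read-out: fluorescence of reporter-specific RT-PCR products resolved by capillary electrophoresis, fitted bidirectionally relative to DMSO. Human HepG2 liver cells carried transfected cis-promoter reporter units and were exposed to chemicals for 24 h.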

[12] = ATG_RORE_CIS: Attagene CIS-FACTORIAL HepG2 Assay for human RAR-related Orphan Receptor Element (RORE) (AID 2282959); details: HepG2 Attagene cis-factorial RORE reporter, mRNA; actives raise or lower the signal
Procedure, shortened: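 Transient MRTU transfection of human HepG2 liver cells (FuGene 6); 24 h compound exposure; TriZol RNA, oligo(dT) RT, PCR, FAM labeling, HpaI cut, CE fragment analysis. DMSO = negative control/baseline.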

[13] = ATG_Sox_CIS: Attagene CIS-FACTORIAL HepG2 Assay for human SRY-box transcription factor (SOX) (AID 2282960); details: HepG2 Attagene cis-factorial SOX reporter, mRNA; actives raise or lower the signal
Procedure, shortened: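 Endogenous factor activity in human liver HepG2 cells carrying transfected cis-regulated reporter units. RNA taken 24 h post-dose, reverse-transcribed, PCR-amplified and sized by capillary electrophoresis. Gain or loss of signal fitted relative to DMSO.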

[14] = target: Transcription factor Sp1 (Homo sapiens) (UniProt P08047); test: ATG_Sp1_CIS: Attagene CIS-FACTORIAL HepG2 Assay for human Specificity Protein 1 (Sp1) (AID 2282961); details: HepG2 Sp1 cis-reporter transcription, actives raise or lower the signal
Procedure, shortened: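 Transient MRTU-transfected HepG2, 24 h compound exposure. Total RNA → oligo(dT) RT → PCR of reporter → 6-FAM primer extension → HpaI digest → CE. Endpoint fitted both directions vs DMSO.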

[15] = ATG_SREBP_CIS: Attagene CIS-FACTORIAL HepG2 Assay for human Sterol Regulatory Element Binding (SREBP) (AID 2282962); details: HepG2 Attagene cis-factorial SREBP reporter, mRNA; actives raise or lower the signal
Procedure, shortened: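 Readout: fluorescent reporter-transcript peaks resolved by capillary electrophoresis after RT-PCR. Cells were human HepG2 carrying transfected cis-promoter reporter constructs, dosed for 24 h. Gain or loss of signal was fitted against DMSO controls.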

[16] = ATG_TA_CIS: Attagene CIS-FACTORIAL HepG2 Assay for human TA Basal Promoter (AID 2282964); details: HepG2 Attagene CIS-factorial TA basal promoter reporter; actives raise or lower the signal
Procedure, shortened: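 Background-control readout: TA basal promoter reporter mRNA, fitted in both directions relative to DMSO. Measured by RT-PCR and capillary electrophoresis 24 hours after treating HepG2 human liver cells transiently carrying multiplexed cis-regulated reporter constructs.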

[17] = target: Paired box protein Pax-6 (Homo sapiens) (UniProt P26367); test: ATG_Pax6_CIS: Attagene CIS-FACTORIAL HepG2 Assay for human Paired Box 6 (PAX6) (AID 2282956); details: HepG2 CIS-FACTORIAL PAX6 reporter transcription, RNA readout; actives raise or lower the signal
Procedure, shortened: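 Readout: reporter transcript fluorescence after RT-PCR and capillary electrophoresis. Cells: HepG2, transiently transfected with cis-regulated MRTUs. Exposure 24 h. Gain or loss of signal fitted bidirectionally relative to DMSO.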

[18] = ATG_PPRE_CIS: Attagene CIS-FACTORIAL HepG2 Assay for human Peroxisome Proliferator-activated Response Element (PPRE) (AID 2282958); details: HepG2 PPRE cis-element reporter, Attagene transcription factor profiling; actives raise or lower the signal
Procedure, shortened: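 HepG2, transient MRTU transfection (cis promoter elements, endogenous TFs). 24 h dosing. RNA → oligo(dT) RT → PCR → 6-FAM primer extension → HpaI digest → CE. Bidirectional fit vs DMSO.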

[19] = target: Signal transducer and activator of transcription 3 (Homo sapiens) (UniProt P40763); test: ATG_STAT3_CIS: Attagene CIS-FACTORIAL HepG2 Assay for human Signal Transducer and Activator of Transcription 3 (STAT3) (AID 2282963); details: HepG2, Attagene cis-factorial STAT3 reporter transcription; actives raise or lower the signal
Procedure, shortened: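 Readout is reporter transcript quantified by RT-PCR and capillary electrophoresis, with 6-FAM primer extension and HpaI digestion. Total RNA is taken 24 h after dosing transiently transfected HepG2 carrying cis-regulated reporter units. Bidirectional fit against DMSO.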

[20] = ATG_ISRE_CIS: Attagene CIS-FACTORIAL HepG2 Assay for human Interferon Regulatory Factor 1 (IRF1) binding to an Interferon-Stimulated Response Element (ISRE) (AID 2282948); details: HepG2 ISRE cis-reporter (Attagene), mRNA transcription readout; actives raise or lower the signal
Procedure, shortened: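 Read-out: fluorescent RT-PCR products resolved by capillary electrophoresis, reporting endogenous transcription factor activity via ISRE-driven reporter mRNA in transfected HepG2 cells dosed for 24 h; gain or loss fitted relative to DMSO.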

Measured: AC50

Chain of Hypoxia-inducible factor 1-alpha (Homo sapiens) (Q16665 whole entry, looked up, the tested form may be a part): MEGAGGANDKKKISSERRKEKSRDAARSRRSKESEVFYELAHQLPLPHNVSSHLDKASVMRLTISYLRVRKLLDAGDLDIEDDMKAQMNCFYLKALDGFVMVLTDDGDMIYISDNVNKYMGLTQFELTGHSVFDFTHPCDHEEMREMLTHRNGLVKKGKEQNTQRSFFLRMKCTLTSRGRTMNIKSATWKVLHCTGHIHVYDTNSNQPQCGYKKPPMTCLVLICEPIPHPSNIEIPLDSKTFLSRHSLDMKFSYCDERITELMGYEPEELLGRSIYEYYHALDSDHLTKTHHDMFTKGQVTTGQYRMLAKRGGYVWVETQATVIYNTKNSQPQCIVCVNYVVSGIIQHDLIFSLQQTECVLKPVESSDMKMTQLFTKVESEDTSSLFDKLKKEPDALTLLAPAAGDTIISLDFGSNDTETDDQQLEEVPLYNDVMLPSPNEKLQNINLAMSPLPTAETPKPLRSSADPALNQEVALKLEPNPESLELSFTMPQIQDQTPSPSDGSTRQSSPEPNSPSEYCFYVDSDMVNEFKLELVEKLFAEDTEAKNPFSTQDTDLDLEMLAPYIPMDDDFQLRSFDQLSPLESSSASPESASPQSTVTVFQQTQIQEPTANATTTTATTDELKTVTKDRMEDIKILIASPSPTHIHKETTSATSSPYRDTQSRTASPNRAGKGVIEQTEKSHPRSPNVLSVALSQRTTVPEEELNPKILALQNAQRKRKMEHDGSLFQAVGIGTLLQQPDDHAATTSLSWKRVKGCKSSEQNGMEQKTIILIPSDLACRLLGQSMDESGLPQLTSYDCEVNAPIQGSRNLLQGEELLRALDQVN
Chain of Transcription factor Sp1 (Homo sapiens) (P08047 whole entry, looked up): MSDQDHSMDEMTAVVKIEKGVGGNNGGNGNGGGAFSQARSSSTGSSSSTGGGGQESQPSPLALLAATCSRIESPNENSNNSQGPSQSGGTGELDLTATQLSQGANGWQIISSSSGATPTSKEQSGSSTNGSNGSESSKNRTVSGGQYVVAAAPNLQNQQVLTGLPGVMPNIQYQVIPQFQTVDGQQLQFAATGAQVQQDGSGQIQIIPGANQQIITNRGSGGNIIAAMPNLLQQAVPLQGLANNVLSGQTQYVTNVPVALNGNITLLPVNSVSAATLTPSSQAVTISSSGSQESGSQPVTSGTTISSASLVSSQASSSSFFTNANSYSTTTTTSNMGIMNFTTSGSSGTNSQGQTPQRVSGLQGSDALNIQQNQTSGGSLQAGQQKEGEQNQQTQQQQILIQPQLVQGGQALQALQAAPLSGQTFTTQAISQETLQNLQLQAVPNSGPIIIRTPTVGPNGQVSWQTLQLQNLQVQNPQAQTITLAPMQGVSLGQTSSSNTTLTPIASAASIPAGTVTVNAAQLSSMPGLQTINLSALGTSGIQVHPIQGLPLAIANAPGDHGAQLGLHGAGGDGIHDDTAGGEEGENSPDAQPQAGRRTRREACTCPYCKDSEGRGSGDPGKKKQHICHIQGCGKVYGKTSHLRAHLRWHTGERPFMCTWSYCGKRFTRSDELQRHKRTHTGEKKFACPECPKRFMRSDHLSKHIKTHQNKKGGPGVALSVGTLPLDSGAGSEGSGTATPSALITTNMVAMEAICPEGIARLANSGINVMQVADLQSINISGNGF
Chain of Bile acid receptor (Homo sapiens) (Q96RI1 whole entry, looked up): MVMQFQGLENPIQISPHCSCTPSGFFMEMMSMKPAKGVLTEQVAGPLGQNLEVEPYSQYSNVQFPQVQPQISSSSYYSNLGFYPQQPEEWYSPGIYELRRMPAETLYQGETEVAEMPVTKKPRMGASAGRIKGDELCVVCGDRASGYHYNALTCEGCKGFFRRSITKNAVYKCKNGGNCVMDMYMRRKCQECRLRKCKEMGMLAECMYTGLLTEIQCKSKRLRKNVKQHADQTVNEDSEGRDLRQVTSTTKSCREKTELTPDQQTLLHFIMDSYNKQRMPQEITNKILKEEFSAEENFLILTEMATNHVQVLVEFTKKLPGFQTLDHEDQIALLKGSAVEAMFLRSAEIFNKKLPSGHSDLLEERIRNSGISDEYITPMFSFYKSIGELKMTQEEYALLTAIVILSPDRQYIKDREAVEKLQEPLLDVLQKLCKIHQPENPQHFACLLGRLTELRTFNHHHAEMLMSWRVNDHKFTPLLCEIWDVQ
Chain of Paired box protein Pax-6 (Homo sapiens) (P26367 whole entry, looked up): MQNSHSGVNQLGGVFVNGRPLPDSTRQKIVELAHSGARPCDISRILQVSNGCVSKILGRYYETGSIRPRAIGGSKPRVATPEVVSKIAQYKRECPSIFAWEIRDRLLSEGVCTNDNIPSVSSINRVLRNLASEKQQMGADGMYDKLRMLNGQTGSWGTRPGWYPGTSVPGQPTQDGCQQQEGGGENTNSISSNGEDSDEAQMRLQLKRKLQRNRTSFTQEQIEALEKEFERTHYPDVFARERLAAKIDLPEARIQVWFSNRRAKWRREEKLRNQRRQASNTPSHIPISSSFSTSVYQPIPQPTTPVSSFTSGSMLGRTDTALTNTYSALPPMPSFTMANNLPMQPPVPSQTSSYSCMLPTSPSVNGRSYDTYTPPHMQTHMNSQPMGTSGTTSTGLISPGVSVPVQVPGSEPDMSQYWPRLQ
Chain of Heat shock factor protein 1 (Homo sapiens) (Q00613 whole entry, looked up): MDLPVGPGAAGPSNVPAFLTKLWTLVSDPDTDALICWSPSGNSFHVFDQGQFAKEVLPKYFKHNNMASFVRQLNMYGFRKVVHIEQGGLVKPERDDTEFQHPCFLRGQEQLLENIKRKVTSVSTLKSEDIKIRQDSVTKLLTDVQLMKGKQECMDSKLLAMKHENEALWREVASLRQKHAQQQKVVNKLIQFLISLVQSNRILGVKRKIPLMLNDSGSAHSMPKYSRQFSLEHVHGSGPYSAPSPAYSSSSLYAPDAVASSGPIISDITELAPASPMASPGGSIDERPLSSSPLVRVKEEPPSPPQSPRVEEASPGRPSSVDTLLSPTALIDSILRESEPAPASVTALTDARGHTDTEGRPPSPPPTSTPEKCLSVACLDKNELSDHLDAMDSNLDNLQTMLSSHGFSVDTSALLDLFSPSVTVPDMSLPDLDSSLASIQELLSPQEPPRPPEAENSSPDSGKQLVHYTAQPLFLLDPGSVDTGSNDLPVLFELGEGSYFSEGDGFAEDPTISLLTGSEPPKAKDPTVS
Chain of Hepatocyte nuclear factor 6 (Homo sapiens) (Q9UBC0 whole entry, looked up, the tested form may be a part): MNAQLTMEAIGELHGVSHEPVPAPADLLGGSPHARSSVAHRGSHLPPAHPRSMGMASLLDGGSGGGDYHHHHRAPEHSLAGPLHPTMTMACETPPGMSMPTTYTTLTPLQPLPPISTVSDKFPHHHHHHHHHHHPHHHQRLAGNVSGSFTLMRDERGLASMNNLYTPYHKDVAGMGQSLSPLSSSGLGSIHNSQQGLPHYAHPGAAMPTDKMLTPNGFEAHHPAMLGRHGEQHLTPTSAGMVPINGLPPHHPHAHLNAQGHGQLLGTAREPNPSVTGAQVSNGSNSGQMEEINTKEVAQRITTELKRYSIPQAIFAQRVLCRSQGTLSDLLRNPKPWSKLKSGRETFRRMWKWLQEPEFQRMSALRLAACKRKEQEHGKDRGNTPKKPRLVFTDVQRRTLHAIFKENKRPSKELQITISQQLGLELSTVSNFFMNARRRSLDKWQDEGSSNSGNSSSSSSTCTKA
Chain of Signal transducer and activator of transcription 3 (Homo sapiens) (P40763 whole entry, looked up): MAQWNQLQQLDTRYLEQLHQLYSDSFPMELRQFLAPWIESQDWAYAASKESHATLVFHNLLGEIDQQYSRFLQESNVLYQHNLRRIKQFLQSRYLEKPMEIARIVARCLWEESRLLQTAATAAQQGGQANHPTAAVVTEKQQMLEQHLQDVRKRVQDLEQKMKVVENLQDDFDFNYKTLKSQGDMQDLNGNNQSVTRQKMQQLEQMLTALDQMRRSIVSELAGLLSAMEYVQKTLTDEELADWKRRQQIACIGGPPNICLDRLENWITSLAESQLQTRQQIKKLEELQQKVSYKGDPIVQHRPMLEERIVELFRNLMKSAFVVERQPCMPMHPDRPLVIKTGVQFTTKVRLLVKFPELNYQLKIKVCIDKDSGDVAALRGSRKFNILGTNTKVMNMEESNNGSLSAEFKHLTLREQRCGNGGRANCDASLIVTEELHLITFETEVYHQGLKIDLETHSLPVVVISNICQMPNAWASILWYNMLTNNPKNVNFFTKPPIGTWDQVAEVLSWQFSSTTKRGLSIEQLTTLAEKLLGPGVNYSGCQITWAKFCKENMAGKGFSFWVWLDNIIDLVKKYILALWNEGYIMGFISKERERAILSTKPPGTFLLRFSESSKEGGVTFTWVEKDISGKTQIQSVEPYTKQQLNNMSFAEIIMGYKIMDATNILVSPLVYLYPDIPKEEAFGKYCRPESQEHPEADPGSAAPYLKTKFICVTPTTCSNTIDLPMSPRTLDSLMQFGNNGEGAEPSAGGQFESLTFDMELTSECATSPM

CCCCCCCOC(=O)c1ccc(O)cc1
active: [1] 45.7 µM | [2] 50.9 µM | [6] 59.9 µM | [9] 52.6 µM | [13] 33.4 µM | [14] 33.4 µM
not listed: [17] | [18] | [19] | [20]
inactive: all other assays above

O=C(Cl)c1c(Cl)c(Cl)c(C(=O)Cl)c(Cl)c1Cl
active: [11] 27.9 µM
not listed: [16] | [20]
inactive: all other assays above

NNS(=O)(=O)c1ccc(Oc2ccc(S(=O)(=O)NN)cc2)cc1
not listed: [3] | [10] | [12]
inactive: all other assays above

Oc1c(Cl)cc(Cl)c(Cl)c1Cl
active: [7] 51.7 µM | [9] 70.8 µM | [17] 82.6 µM | [11] 26.5 µM | [18] 21.9 µM | [12] 43.4 µM | [16] 61.5 µM
not listed: [10] | [19] | [20]
inactive: all other assays above

From PubChem BioAssay (EPA / NIEHS)
